The results in this text go back to PubChem BioAssay (NCATS).

Results filed as inconclusive are left out. Where a call stands in place of a potency, no number is given. Activity calls are given as the source filed them. The call rests on the fitted dose curve; in most records, active means well fitted inhibition curve with a large enough effect; inconclusive means small, poorly fitted or top-dose-only effect; inactive means flat fitted curve, though single readings scatter.

This experiment relates to ATS95. Kind of experiment: qHTS profiling for inhibitors of Plasmodium falciparum proliferation (AID 504749). Further: nearly all actives have a fitted effect of over 60% in size. As to conditions: P. falciparum in erythrocytes, SYBR Green DNA, 72 h; series mostly up to 28.7 µM. In outline:
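Quantitative HTS: compounds pinned into medium, infected erythrocytes added (0.3% parasitemia, 2.5% hematocrit), 72 h culture at 37 C under 5% CO2. Saponin/Triton lysis with SYBR Green I, overnight RT, then fluorescence read.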
A general note: Quantitative high-throughput screening tests each substance at several concentrations.
`CCN(CC)C(=O)c1cccnc1`: the Potency entry was “inactive”.

Consider `CNC(=O)C[C@@H](N)C(=O)N[C@@H](C(=O)N[C@@H]1C(=O)N2[C@@H]1SC(C)(C)[C@@H]2C(=O)O)c1ccc(O)cc1`, for which the Potency entry is “inactive”.

Turning to `CCCCCCCCCCCCCCCCCC(=O)OCC(C)O` (centres undefined), the Potency result was “inactive”.

Consider `NC(=S)NS(=O)(=O)c1ccc(N)cc1`, for which the Potency entry is “inactive”.

As to `N=C(N)n1cccn1`, the Potency result is “inactive”.

Consider `Nc1ncnc2c1ncn2CCOCP(=O)(O)O`, for which the Potency result was “inactive”.

As to `CCC(C(=O)NC(N)=O)c1ccccc1` (centres undefined), the Potency result is “inactive”.

Regarding `CC(C)CCC[C@@H](C)[C@H]1CC[C@H]2[C@@H]3CC=C4C[C@@H](O)CC[C@]4(C)[C@H]3CC[C@]12C`, the Potency result was “inactive”.

For the compound `CC1=CCC2CC1C2(C)C` (centres undefined), the Potency entry was “inactive”.

Consider `NC(N)=O`, for which the Potency result was “inactive”.

With `Cc1ncc(C[n+]2csc(CCOP(=O)(O)OP(=O)(O)O)c2C)c(N)n1`, the Potency entry is “inactive”.

Consider `Nc1nc(=O)n([C@@H]2CS[C@H](CO)O2)cc1F`, for which the Potency result was “inactive”.

With `CCOC(=O)[C@@H](N)CS`, the Potency result is “inactive”.

Take `OCC(O)CO`: the Potency entry was “inactive”.

On to `O=C1c2ccccc2C(=O)C1c1ccc(F)cc1`, for which the Potency result is “inactive”.

Consider `O=C(O)COc1ccccc1/C=N/NC(=O)c1ccncc1`, for which the Potency result was “inactive”.

Take `Cc1cccc(C)c1NC(=O)C1CCCCN1C` (centres undefined): the Potency entry was “inactive”.

Regarding `CCC(C)[C@@H](N)C(=O)O` (some centres undefined), the Potency entry was “inactive”.

For the compound `CC(C)(Oc1ccc(C2CCCc3ccccc32)cc1)C(=O)O` (centres undefined), the Potency entry was “inactive”.

On to `CC(CC=O)CCCC(C)(C)O` (centres undefined), for which the Potency result is “inactive”.

As to `S=C1SCN(Cc2ccccc2)CN1Cc1ccccc1`, the Potency result was “inactive”.

Regarding `CC(C)Cc1ccc([C@@H](C)C(=O)NS(C)(=O)=O)cc1`, the Potency result was “inactive”.

As to `COc1cc2c(cc1OC)[C@@H](Cc1cc(OC)c(OC)c(OC)c1)[N+](C)(CCCOC(=O)CC/C=C/CCC(=O)OCCC[N+]1(C)CCc3cc(OC)c(OC)cc3[C@H]1Cc1cc(OC)c(OC)c(OC)c1)CC2` (some centres undefined), the Potency entry is “inactive”.

Regarding `COC(=O)CCC[N+](C)(C)C`, the Potency entry was “inactive”.

For `[O]=[Bi][O][Bi]=[O]`, the Potency entry was “inactive”.

For `C[C@]12CC[C@@H]3c4ccc(OC(=O)c5ccccc5)cc4CC[C@H]3[C@@H]1CC[C@@H]2O`, the Potency entry was “inactive”.

As to `Cc1ccc(C(C)(C)c2ccc(C)cc2)cc1`, the Potency entry was “inactive”.

For the compound `FC(F)OC(Cl)C(F)(F)F` (centres undefined), the Potency entry was “inactive”.

On to `CC(CCc1ccc(O)cc1)NCC(O)c1ccc(O)cc1` (centres undefined), for which the Potency entry is “inactive”.

Consider `CC1=C(/C=C/C(C)=C/C=C/C(C)=C/C(=O)Oc2c(C)c(C)c3c(c2C)CC[C@@](C)(CCC[C@H](C)CCC[C@H](C)CCCC(C)C)O3)C(C)(C)CCC1`, for which the Potency entry is “inactive”.

As for `O=P(O)(O)OP(=O)(O)OP(=O)(O)O`, the Potency result is “inactive”.

As for `CO/N=C(\C(=O)N[C@@H]1C(=O)N2C(C(=O)[O-])=C(C[n+]3cccc4c3CCC4)CS[C@H]12)c1csc(N)n1`, the Potency result was “inactive”.

With `CCCCCCCCCCCC(=O)OCC(O)CO` (centres undefined), the Potency entry is “inactive”.

In the case of `CS(=O)(=O)OCC(O)C(O)COS(C)(=O)=O` (centres undefined), the Potency result is “inactive”.

For `CC1=CC(=O)NS(=O)(=O)O1`, the Potency entry is “inactive”.

As to `O=C(O)CCCC/C=C(\c1ccccc1)c1cccnc1`, the Potency entry is “inactive”.

For the compound `CCN(CC)C(=S)S`, the Potency entry was “inactive”.

Regarding `C[Se]CC[C@H](N)C(=O)O`, the Potency result was “inactive”.

For `CC(C)[C@H](N)C(=O)OCC(CO)OCn1cnc2c(=O)[nH]c(N)nc21` (some centres undefined), the Potency entry is “inactive”.
